Results published in PubChem BioAssay AID1209 (Sanford-Burnham Center for Chemical Genomics, 2008).
Screen size: about 190,000 compounds; about 810 (0.43%) were called active. No stated cut-off is given here; in the data, active means inhibition above about 50%; inactive means the rest. The entries come from a sample that favours actives as a whole.

Target: Mannose-6-phosphate isomerase (Homo sapiens) (UniProt P34949)
Experiment: MPI enzyme activity inhibition – biochemical, fluorescence intensity, coupled assay, primary screen (AID 1209);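 further: plate controls were DMSO vehicle for no effect and wells lacking substrate for full effect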
Conditions: purified PMI enzyme, at 20 µM, active compounds read high

Chain of Mannose-6-phosphate isomerase (Homo sapiens) (P34949 whole entry, looked up): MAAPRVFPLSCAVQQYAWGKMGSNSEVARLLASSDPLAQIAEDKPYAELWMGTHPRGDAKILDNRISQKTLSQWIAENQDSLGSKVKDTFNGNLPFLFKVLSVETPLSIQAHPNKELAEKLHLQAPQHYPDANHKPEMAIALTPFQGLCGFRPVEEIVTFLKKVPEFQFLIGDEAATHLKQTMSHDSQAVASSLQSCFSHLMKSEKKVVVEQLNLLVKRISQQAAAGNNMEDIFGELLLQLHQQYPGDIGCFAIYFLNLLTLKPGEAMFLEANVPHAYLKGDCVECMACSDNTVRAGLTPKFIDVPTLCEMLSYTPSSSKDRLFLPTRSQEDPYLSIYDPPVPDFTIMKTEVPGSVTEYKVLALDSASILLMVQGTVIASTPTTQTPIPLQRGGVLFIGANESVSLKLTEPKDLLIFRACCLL

inhibition, inactive:
CC(=O)Nc1ccc(C2=NN(Cc3nnc(-c4ccccc4)o3)C(=O)SC2)cc1 2.2%
Cc1ccc2c(c1)C(=O)CCN2 -1.2%
COCCNC(=O)/C(C#N)=C\c1ccc(CNS(=O)(=O)c2ccc(C)cc2)o1 6.2%
O=C(CSc1nc2cc([N+](=O)[O-])ccc2n1-c1ccccc1)NCc1ccc2c(c1)OCO2 23.9%
CCCCn1c(SCC(=O)NCc2cccs2)nc2c1c(=O)n(C)c(=O)n2C 9%
CC(=O)c1cnc(-c2ccccc2Cl)s1 0.5%
Cc1cccc2cc(C#N)c(SCc3nnc(-c4ccccc4[N+](=O)[O-])o3)nc12 11.1%
CN(C)c1ccc(C(=O)OCc2ccccc2)cc1 16%
CN(C)/C=N/c1ncc(C(=O)c2ccc(Cl)cc2)s1 0.8%
O=C(CSc1nc(-c2ccccc2)nc2ccccc12)Nc1cccc(C(=O)O)c1 20.6%
CCn1c(COc2c(C)cccc2C)nnc1SCC(=O)N1CCN(c2ccccc2)CC1 8.2%
CC(=O)/C(N=Nc1c(C)n(C)n(-c2ccccc2)c1=O)=C(\C)O -44.4%
CC1=C/C(=N\OC(=O)/C=C/c2ccccc2)C(C)=CC1=O 3.5%
O=C(Nc1nc(-c2ccc(Oc3ccccc3)cc2)cs1)C1=COCCO1 19.1%
COc1ccc(S(=O)(=O)n2nc(OC(C)=O)cc2N)cc1 -1.2%
Cc1ccc(-c2nnc(SCC(=O)N/N=C/c3ccccc3C(=O)O)n2-c2ccccc2)cc1 -2.4%
O=C1SC(SC(=Nc2ccccc2)Nc2ccccc2)C(=O)N1c1ccccc1 (centres undefined) -11.6%
Cc1cccc(NCc2ccc(O)c3ncccc23)c1 42.5%
COCCN=C1Sc2nc3ccc(C)cc3cc2CN1Cc1ccco1 -63.1%
CCOC(=O)c1sc(NC(=O)c2cc(-c3ccccc3C)nc3ccccc23)c(C#N)c1C 47.9%
CCOc1ccccc1NC(=O)C1CCN(S(=O)(=O)c2c(C)noc2C)CC1 5.5%
COc1cc(C(=S)N2CCCC2)ccc1O -0.7%
CC(C)CCOc1ccc(C(=O)O)cc1 7.9%
CCO[C@H]1OC(C(=O)N2CCN(Cc3ccc4c(c3)OCO4)CC2)=C[C@@H](c2ccccc2)[C@@H]1CCCO 7.5%
COc1ccc(N2CCC(CNC(=S)Nc3cccc(C)c3)C2)cc1 (centres undefined) 44.7%
C=CCN=c1scc(C)n1/N=C/c1ccc(O)c(O)c1 49.2%
COc1ccc(C)cc1NC(=O)c1nnn(CCc2ccccc2)c1N 8.1%
CCOc1cc(CNC)ccc1OCC(=O)NC(C)(C)C -7.3%
O=C(NNC(=O)C1C2CCC(C2)C1C(=O)O)c1cccc(Cl)c1 (centres undefined) -7.9%
O=C(N/C(=C\c1cccnc1)C(=O)N1CCOCC1)c1ccco1 -15.9%
CC(C)=CC(=O)OCC(=O)Nc1ccc(Cl)cn1 7%
COc1ccc(C(=O)c2cnc(/N=C/N(C)C)s2)cc1 14.2%
COC(=O)CNC(=O)Cn1cnc2sc(C)c(S(=O)(=O)N3CCC(C)CC3)c2c1=O -9%
O=C(Cc1ccccc1)Nc1ccccc1C(=O)O -3%
Cc1c(C(=O)N/N=C/c2ccccc2)[nH]c2ccc(Cl)cc12 2.8%
O=C(OCn1nnc2ccccc2c1=O)C1COc2ccccc2O1 (centres undefined) 12.1%
COc1ccccc1N1CCN(C(=O)C2CCN(S(=O)(=O)N3CCOCC3)CC2)CC1 -6.6%
CCOC(=O)c1c(NC(=O)CCl)sc(C(=O)N(CC)CC)c1C -11.1%
COc1ccccc1C1C(C(C)=O)=C(O)C(=O)N1CCc1ccccc1 (centres undefined) 4.1%
NC1=NC(=Nc2ccc(Br)cc2)c2ccccc21 -7.2%
O=C(CCN1CCCCCC1)Nc1ccc(F)c(F)c1 -7.5%
Cc1cc(NC(=S)N(CCCN2CCN(C)CC2)Cc2ccco2)ccc1Cl 3.6%
O=C(/C=C/c1ccco1)N1CCN(S(=O)(=O)/C=C/c2ccccc2)CC1 -3.5%
COc1cc(OC)cc(C(=O)N[C@H](C(=O)Nc2nnc(C3CC3)s2)C(C)C)c1 11.7%
CC(C)C(C(=O)OCC(=O)c1cccc([N+](=O)[O-])c1)N1C(=O)[C@@H]2[C@H]3CC[C@H](C3)[C@@H]2C1=O (some centres undefined) 21.3%
Cc1nc(N2CCCCC2)c(C#N)c(C)c1[N+](=O)[O-] 1.3%
Cc1ccc(-n2nc3ccc(N)cc3n2)cc1 38.7%
CN1CCN(Cc2cc(COCc3ccccc3)c3cccnc3c2O)CC1 43.5%
COc1ccc(NC(=S)NCC2CCN(c3ccc(OC)cc3)C2)cc1 (centres undefined) 49.3%
CCOC(=O)C1C(c2ccc(O)c(OCC)c2)NC(=S)NC1(O)C(F)(F)F (centres undefined) -6.6%
O=C(CN1CCN(Cc2ccccc2)CC1)Nc1ccc(-n2cnnn2)cc1 -1.5%
CCOc1ccccc1C1CC(=O)NC(SCC(=O)Nc2nccs2)=C1C#N (centres undefined) -8.2%

inhibition, active:
CCN(CC)CCOC(=O)c1c(C)oc2ccc(O)cc12 81.6%
COc1cccc(C(c2sc3nc(C)nn3c2O)N2CCc3ccccc3C2)c1 (centres undefined) 65.3%
COc1cccc(CNc2ccc(N3CCCCC3)cc2)c1OC 65.1%
OCCCNC(=S)Nc1ccc2nc(-c3ccccn3)c(-c3ccccn3)nc2c1 56.9%
Cc1nnc(N/N=C\c2ccc(-c3ccccc3[N+](=O)[O-])o2)n1N 57.8%
CCCCNc1cc(NC(C)=O)cc2cc(OC)c(OC)cc12 53.3%
Clc1ccccc1-c1nnc2sc(-c3ccc4c(c3)OCO4)nn12 50.8%
O=c1oc2c(O)c(O)cc3c(=O)oc4c(O)c(O)cc1c4c23 67.5%
CC(C)(O)C1Cc2cc(/C=C/C(=O)O)c(O)cc2O1 (centres undefined) 94.4%
Brc1c(NC2=NCCN2)ccc2nccnc12 54.4%
CCC(Sc1nc2ncnc(N)c2[nH]1)C(=O)O (centres undefined) 64.8%
CC(C)CN(CC(C)C)S(=O)(=O)N1CCC(C(=O)NCc2cccnc2)CC1 55.2%
